Measurements: PubChem BioAssay
Calls of active or inactive are those of the source.

Key:
[1] = test system: PRMT1 (protein arginine N-methyltransferase 1); experiment: PRMT1 binders on small-molecule microarrays, primary screen, biochemical, small-molecule microarray, 635 nm fluorescence (AID 1088); details: small-molecule microarray binding, higher = more signal;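 further: binding of Prmt1 protein to compounds spotted on small-molecule microarray slides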
[2] = yeast growth modulation, basal conditions, primary screen, YJM789 clinical isolate, OD600, 24 h (AID 1089);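 further: growth of clinical yeast isolate S. cerevisiae YJM 789 seeded 1000 cells per well; test concentration not given here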; details: S. cerevisiae YJM789 growth, higher = more signal, called active from +8 up or from −8 down
[3] = fission yeast growth modulation, primary screen, strain 972, OD600, 24 h, no modulator (AID 1090);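 further: basal condition with compound alone and no growth modifier present; test concentration not given here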; details: S. pombe 972 growth, higher = more signal, called active from +8 up or from −8 down
[4] = S. cerevisiae growth modulation with rapamycin, primary screen, strain BY4716, OD600, 96 h (AID 1091); details: higher = more signal, called active from +8 up or from −8 down; further: test concentration not given here
[5] = target: Torsin-1A-interacting protein 2 (Homo sapiens) (UniProt Q8NFQ8); experiment: LULL1 binders on small-molecule microarray, primary screen, cell lysate, human LULL1 lysate, 635/667 nm fluorescence (AID 1092); details: hLULL1 lysate binding, 635 nm fluorescence, higher = more signal;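 further: probe is lysate of COS7 cells overexpressing human LULL1; score merges per-feature 667 nm fluorescence with signal-to-noise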
Chain of Torsin-1A-interacting protein 2 (Homo sapiens) (Q8NFQ8 whole entry, looked up): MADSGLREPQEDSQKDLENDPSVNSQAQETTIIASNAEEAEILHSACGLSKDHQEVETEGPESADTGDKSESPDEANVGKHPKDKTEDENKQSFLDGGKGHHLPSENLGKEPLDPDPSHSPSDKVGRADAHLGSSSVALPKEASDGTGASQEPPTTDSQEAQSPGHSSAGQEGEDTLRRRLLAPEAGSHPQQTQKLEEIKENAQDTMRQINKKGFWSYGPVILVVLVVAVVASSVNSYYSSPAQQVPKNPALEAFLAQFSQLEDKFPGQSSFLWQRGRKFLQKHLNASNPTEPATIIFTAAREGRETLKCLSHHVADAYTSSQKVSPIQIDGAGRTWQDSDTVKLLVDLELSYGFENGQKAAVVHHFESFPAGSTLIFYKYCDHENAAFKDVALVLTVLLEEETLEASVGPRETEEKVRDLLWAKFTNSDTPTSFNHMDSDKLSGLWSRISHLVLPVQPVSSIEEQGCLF

[6] = E. coli growth modulation, two-sided OD650, primary screen, E. coli filamentation project, strain DRC41, 24 h (AID 1093); details: OD650, 24 h, higher = more signal, called active from +8 up or from −8 down;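 further: MC1000 strain lacking acrAB efflux and sulA so SOS filamentation is blocked; test concentration not given here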
[7] = small-molecule microarray binders of probe aLefty2, primary screen, biochemical, biotinylated probe, 635/667 nm fluorescence (AID 1094); details: higher = more signal;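 further: score merges spot fluorescence near 667 nm with spot signal-to-noise ratio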
[8] = test system: Noggin (protein binding on small-molecule microarray); experiment: Noggin binders on small-molecule microarray, primary screen, biochemical, 635/667 nm fluorescence (AID 1095); details: 635 nm fluorescence, higher = more signal;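 further: score merges 667 nm feature fluorescence with signal to noise over triplicate slides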
[9] = target: Neurogenic locus notch homolog protein 3 (Homo sapiens) (UniProt Q9UM47); experiment: NOTCH3 binders on small-molecule microarray, primary screen, biochemical, 635/667 nm fluorescence (AID 1096); details: NOTCH3 binding, 635 nm fluorescence, higher = more signal
Chain of Neurogenic locus notch homolog protein 3 (Homo sapiens) (Q9UM47 whole entry, looked up): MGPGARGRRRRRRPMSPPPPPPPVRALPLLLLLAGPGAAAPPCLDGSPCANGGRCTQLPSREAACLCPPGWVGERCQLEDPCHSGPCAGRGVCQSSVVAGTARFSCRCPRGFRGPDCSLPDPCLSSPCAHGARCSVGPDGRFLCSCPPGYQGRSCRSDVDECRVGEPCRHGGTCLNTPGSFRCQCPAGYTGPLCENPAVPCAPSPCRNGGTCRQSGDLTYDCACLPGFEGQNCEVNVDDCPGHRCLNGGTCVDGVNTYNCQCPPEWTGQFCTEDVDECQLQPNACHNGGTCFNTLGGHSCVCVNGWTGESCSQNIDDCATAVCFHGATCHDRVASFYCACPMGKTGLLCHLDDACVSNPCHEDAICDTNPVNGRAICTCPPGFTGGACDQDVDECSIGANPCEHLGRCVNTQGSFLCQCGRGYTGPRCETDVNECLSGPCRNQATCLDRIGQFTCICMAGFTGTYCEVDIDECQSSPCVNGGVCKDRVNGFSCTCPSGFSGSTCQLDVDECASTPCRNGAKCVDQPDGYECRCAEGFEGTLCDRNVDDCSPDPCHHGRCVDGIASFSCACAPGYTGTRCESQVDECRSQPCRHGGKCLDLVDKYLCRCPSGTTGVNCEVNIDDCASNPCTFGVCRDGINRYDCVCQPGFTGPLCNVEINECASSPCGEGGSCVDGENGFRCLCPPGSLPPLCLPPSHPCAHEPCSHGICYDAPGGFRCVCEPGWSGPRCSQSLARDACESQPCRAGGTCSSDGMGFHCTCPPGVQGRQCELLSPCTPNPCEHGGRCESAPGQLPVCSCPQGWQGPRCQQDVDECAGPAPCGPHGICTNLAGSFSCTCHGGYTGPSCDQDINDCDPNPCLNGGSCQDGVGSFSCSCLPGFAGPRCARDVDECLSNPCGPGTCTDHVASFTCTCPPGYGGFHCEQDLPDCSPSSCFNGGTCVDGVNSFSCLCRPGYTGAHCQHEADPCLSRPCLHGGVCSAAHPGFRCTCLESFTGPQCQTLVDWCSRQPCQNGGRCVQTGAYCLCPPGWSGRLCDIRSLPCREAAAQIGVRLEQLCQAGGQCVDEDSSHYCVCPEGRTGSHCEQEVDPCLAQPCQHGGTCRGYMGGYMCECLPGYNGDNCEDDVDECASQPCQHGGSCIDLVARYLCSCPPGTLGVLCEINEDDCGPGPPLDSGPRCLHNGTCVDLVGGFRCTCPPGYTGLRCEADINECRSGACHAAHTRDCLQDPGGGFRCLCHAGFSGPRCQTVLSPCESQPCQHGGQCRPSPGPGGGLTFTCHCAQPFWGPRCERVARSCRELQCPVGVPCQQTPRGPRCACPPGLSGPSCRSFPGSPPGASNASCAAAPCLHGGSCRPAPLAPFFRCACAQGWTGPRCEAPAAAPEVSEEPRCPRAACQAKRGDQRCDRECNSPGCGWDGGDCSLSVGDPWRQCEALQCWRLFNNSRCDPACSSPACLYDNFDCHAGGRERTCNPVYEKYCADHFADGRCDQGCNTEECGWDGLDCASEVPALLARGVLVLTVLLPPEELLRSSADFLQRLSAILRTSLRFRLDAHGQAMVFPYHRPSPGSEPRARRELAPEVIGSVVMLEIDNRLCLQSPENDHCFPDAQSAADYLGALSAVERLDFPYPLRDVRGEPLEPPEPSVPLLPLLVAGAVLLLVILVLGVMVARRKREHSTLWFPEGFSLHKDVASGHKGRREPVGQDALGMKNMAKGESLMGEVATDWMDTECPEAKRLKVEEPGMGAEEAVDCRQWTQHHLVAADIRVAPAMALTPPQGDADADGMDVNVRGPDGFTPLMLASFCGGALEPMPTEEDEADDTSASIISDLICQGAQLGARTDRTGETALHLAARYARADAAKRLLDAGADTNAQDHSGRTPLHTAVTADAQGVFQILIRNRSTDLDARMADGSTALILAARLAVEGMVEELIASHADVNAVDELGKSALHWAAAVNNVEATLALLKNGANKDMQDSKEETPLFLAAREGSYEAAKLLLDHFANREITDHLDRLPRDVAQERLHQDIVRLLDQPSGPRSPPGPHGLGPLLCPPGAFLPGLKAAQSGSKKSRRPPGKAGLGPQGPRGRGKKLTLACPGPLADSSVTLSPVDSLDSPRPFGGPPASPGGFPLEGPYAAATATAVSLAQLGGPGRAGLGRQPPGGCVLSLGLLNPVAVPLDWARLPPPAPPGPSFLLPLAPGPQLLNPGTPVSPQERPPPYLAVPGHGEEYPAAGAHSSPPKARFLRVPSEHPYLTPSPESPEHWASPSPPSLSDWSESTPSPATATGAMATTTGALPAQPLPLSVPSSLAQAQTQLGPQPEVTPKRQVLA

[10] = small-molecule microarray binders of probe aEGFR, primary screen, biochemical, biotinylated probe, 635/667 nm fluorescence (AID 1097); details: higher = more signal;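 further: probe is a biotinylated anti-EGFR antibody binding compounds printed on slides; score combines fluorescence near 667 nm and signal to noise of each spot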
[11] = test system: Plasmodium falciparum Sir2 (PF13_0152, Sir2A); experiment: pfSir2 binders on small-molecule microarrays, primary screen, biochemical, small-molecule microarray, 635 nm fluorescence (AID 1098); details: small-molecule microarray binding, fluorescence 635 nm; higher = more signal;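 further: score merges spot fluorescence intensity with its signal-to-noise ratio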
[12] = small-molecule microarray binders of probe aDKK1, primary screen, biochemical, biotinylated probe, 635/667 nm fluorescence (AID 1099); details: higher = more signal;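 further: score merges 667nm spot fluorescence with signal to noise across triplicate slides; reference of the scale not given here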
[13] = small-molecule microarray binders of probe aCHRDL2, primary screen, biochemical, biotinylated probe, 635/667 nm fluorescence (AID 1100); details: higher = more signal
[14] = splicing luciferase reporter signal modulators, primary screen, spliceosome inhibition project, cell-based, HEK293, splice +/- reporter (AID 1101); details: luminescence, 24 h, higher = more signal, called active from +8 up or from −8 down;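 further: HEK293 cells carrying a splicing-competent luciferase reporter gene; test concentration not given here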
[15] = target: Fibroblast growth factor 10 (Homo sapiens) (UniProt O15520); experiment: FGF10 binders on small-molecule microarrays, primary screen, biochemical, small-molecule microarray, 635 nm fluorescence (AID 1102); details: FGF10 binding, fluorescence 635 nm, higher = more signal
Chain of Fibroblast growth factor 10 (Homo sapiens) (O15520 whole entry, looked up): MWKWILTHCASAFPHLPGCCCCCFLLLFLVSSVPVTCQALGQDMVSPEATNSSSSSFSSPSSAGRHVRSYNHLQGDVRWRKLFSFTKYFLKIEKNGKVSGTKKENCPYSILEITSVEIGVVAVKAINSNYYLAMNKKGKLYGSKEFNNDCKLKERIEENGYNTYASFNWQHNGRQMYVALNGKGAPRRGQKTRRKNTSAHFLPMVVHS

[16] = test system: glycogen synthase kinase-3 (GSK3A per assay name; protocol says GSK3B); experiment: GSK3 binders on small-molecule microarrays, primary screen, biochemical, small-molecule microarray, 635 nm fluorescence, GSK3A (AID 1103); details: small-molecule microarray binding, fluorescence 635 nm; higher = more signal; further: the record names both GSK3A and GSK3B
[17] = target: Epidermal growth factor receptor (Homo sapiens) (UniProt P00533); experiment: EGFR binders on small-molecule microarrays, primary screen, biochemical, small-molecule microarray, 635 nm fluorescence (AID 1104); details: EGFR binding, higher = more signal;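 further: score merges 667 nm emission intensity with spot signal to noise over triplicate slides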
Chain of Epidermal growth factor receptor (Homo sapiens) (P00533 whole entry, looked up): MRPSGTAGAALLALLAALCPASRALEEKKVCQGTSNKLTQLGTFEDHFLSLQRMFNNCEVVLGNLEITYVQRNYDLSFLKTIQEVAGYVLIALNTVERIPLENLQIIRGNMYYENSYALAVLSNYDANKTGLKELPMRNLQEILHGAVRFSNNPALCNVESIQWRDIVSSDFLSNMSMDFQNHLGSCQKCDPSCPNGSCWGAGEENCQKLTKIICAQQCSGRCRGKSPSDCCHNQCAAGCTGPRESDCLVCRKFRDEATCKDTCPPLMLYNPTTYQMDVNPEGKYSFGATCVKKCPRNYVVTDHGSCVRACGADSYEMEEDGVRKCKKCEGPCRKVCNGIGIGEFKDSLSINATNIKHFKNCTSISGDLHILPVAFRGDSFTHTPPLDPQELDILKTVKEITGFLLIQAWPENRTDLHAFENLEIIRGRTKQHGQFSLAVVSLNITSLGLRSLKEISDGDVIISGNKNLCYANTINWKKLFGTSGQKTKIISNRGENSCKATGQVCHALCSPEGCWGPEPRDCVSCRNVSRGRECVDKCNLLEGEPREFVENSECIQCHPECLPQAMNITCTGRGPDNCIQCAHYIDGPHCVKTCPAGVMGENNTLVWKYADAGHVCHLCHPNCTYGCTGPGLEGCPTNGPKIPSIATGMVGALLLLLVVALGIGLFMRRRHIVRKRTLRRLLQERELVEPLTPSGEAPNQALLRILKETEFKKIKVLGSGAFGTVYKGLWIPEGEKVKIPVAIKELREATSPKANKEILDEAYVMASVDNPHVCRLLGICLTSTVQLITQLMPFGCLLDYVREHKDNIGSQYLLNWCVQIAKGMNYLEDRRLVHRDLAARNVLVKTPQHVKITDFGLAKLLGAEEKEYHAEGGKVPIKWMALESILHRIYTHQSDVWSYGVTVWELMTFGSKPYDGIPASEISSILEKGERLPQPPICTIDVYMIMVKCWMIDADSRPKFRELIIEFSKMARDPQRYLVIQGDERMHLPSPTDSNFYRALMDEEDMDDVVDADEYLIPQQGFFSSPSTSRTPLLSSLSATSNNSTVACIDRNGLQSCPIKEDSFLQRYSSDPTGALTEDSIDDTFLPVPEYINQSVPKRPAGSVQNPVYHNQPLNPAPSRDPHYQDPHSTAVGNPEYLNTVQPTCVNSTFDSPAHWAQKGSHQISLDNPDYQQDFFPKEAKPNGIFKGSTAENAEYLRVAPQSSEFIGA

[18] = target: Follistatin-related protein 3 (Homo sapiens) (UniProt O95633); experiment: FSTL3 binders on small-molecule microarrays, primary screen, biochemical, small-molecule microarray, 635 nm fluorescence (AID 1105); details: FSTL3 binding, higher = more signal;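 further: score merges emission near 667 nm and signal to noise per printed spot across three slides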
Chain of Follistatin-related protein 3 (Homo sapiens) (O95633 whole entry, looked up): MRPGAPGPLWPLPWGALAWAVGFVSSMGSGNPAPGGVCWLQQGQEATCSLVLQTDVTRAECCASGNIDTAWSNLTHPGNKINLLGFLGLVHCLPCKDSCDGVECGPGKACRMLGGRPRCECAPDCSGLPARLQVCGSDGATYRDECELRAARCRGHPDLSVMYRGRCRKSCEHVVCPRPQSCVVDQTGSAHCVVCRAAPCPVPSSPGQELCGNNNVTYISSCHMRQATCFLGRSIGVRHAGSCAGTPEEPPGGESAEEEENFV

[19] = target: Dickkopf-related protein 1 (Homo sapiens) (UniProt O94907); experiment: DKK1 binders on small-molecule microarrays, primary screen, biochemical, small-molecule microarray, 635 nm fluorescence scan (AID 1106); details: DKK1 binding, higher = more signal;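 further: score merges emission near 667 nm with signal to noise over three replicate slides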
Chain of Dickkopf-related protein 1 (Homo sapiens) (O94907 whole entry, looked up): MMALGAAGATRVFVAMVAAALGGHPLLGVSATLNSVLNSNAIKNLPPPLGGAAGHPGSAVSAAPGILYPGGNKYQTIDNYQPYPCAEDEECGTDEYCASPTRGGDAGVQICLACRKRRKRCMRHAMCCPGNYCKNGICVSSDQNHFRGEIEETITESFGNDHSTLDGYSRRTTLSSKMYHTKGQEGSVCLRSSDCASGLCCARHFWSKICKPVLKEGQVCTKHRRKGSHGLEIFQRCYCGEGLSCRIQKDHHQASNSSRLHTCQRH

[20] = test system: Inhibin beta A chain (activin A); experiment: INHBA (activin A) binders on microarrays, primary screen, biochemical, small-molecule microarray, 635 nm fluorescence scan (AID 1107); details: small-molecule microarray binding, higher = more signal;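 further: mouse activin A protein probed at 4.33 µg/mL on printed slides; score merges bound-protein fluorescence near 667 nm with spot signal-to-noise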

Structure (SMILES) | composite z-score [1] | z-score [2] | z-score [3] | z-score [4] | composite z-score [5] | z-score [6] | composite z-score [7] | composite z-score [8] | composite z-score [9] | composite z-score [10] | composite z-score [11] | composite z-score [12] | composite z-score [13] | z-score [14] | composite z-score [15] | composite z-score [16] | composite z-score [17] | composite z-score [18] | composite z-score [19] | composite z-score [20]
CC(C)C[C@@H]1NC(=O)[C@@H]2C[C@H](C(=O)NCCCC[N+](C)(C)C)[C@H](c3ccc(O)cc3)N2C1=O | 1.53 | -0.246 (inactive) | 0.491 (inactive) | -1.48 (inactive) | 1.76 | 0.0731 (inactive) | -0.0295 | 1.91 | 1.02 | 0.0251 | 1.39 | -0.0913 | -0.587 | 0.438 (inactive) | 1.3 | 0.896 | 0.81 | 1.56 | 1.79 | -0.531
NCCCC[C@@H]1NC(=O)[C@H]2C[C@@H](C(=O)NCc3ccc(F)cc3)[C@@H](c3cccc(OCCO)c3)N2C1=O | 1.56 | 1.74 (inactive) | -0.0785 (inactive) | 0.482 (inactive) | 2.69 | -0.765 (inactive) | -0.0258 | 1.81 | 1.05 | 0.0176 | 1.43 | 0.0142 | -0.142 | -0.436 (inactive) | 1.32 | 1.34 | 0.803 | 1.47 | 1.6 | 0.799
C#CCN([C@H](/C=C/C1CC1)[C@@H](O)Cc1ccccc1)[C@@H](Cc1ccccc1)C(=O)OC | 0.447 | -0.345 (inactive) | -0.825 (inactive) | 0.316 (inactive) | 0.126 | 0.598 (inactive) | -0.128 | 0.237 | 0.606 | -0.198 | -0.135 | -0.281 | 0.0495 | -0.606 (inactive) | -0.351 | -0.604 | -0.215 | 0.232 | -0.0707 | 0.858
C=C(COC)C(=O)CC[C@@H](OC(C)=O)c1ccc(OCCO)cc1 | 1.07 | 0.0756 (inactive) | -2.44 (inactive) | -0.056 (inactive) | 0.276 | -0.0345 (inactive) | -0.159 | 0.482 | 0.512 | -0.21 | 1.09 | 0.237 | 0.523 | 2 (inactive) | 0.977 | 0.186 | -0.484 | 0.278 | -0.0393 | 1.42
CCOC(=O)C1=C(C(=O)OCC)N(S(=O)(=O)CC[Si](C)(C)C)[C@H](c2ccccc2)CC1 | 1.03 | 0.807 (inactive) | 1.83 (inactive) | 1.85 (inactive) | 1.84 | -0.219 (inactive) | 0.138 | 0.472 | 1.07 | 0.108 | 0.461 | 0.879 | 0.845 | 0.37 (inactive) | 0.8 | 1 | 0.313 | 0.971 | -0.111 | 0.955
CN(C)CCCCNC(=O)[C@H]1C[C@H]2C(=O)N[C@@H](Cc3ccccc3)C(=O)N2[C@H]1c1cccc(OCCO)c1 | 0.193 | -1.11 (inactive) | 0.0737 (inactive) | -0.247 (inactive) | 0.33 | 1.13 (inactive) | -0.0924 | 0.622 | 0.307 | -0.0512 | 1.2 | -0.336 | 0.336 | -1.9 (inactive) | -0.407 | -1.51 | 0.0459 | 0.198 | 0.574 | -0.272
C=C(CCCC)C(=O)CC[C@H](OC(C)=O)c1ccccc1OCCO | 1.19 | 0.489 (inactive) | -2.03 (inactive) | -0.438 (inactive) | 0.383 | 0.733 (inactive) | -0.12 | 0.0384 | 0.67 | -0.177 | 1.51 | -0.179 | -0.123 | 1.77 (inactive) | 0.633 | -0.783 | 0.333 | 0.467 | 0.513 | 0.491
COC(=O)C1=CC(CCCO)=CC(C2CC2)N(Cc2cccc(OC(F)(F)F)c2)C=C1C(=O)OC (stereo not given) | 1.13 | -2.46 (inactive) | -1.06 (inactive) | -2.24 (inactive) | 2.82 | -2.57 (inactive) | 0.0386 | -0.273 | 0.749 | -0.0353 | 1.19 | 0.0765 | 0.234 | 0.449 (inactive) | 0.107 | -0.363 | -0.659 | 0.315 | -0.59 | 0.674
C=CC[C@]1(C(=O)OC)N=C(c2ccc(OCCCO)cc2)O[C@H]1c1ccccc1N=[N+]=[N-] | 1.54 | -0.747 (inactive) | -0.652 (inactive) | 1.35 (inactive) | 3.36 | -0.225 (inactive) | 0.529 | 1.41 | 1.08 | 0.686 | 1.54 | 1.21 | 0.865 | -1.4 (inactive) | 1.25 | 1.31 | 1.19 | 1.37 | 1.26 | 0.826
